# Data from PubChem BioAssay AID1159580 (chemical genetic matrix, 2015).
# Out of some 5,500 compounds screened, about 2,000 (36%) were called active. About 18% were inconclusive and are not listed. Some of the results follow. Values without a mark were called inactive. No stated cut-off is given here; in the data, active means normalized growth mostly below about 0.91 (no sharp cut-off); inconclusive means no clear call, values can overlap the other calls; inactive means mostly above about 0.92.
# Test: chemical genetic growth profiling, strain panel (AID 1159580);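 further: tested at 20 µM; growth read once vehicle control cultures reached saturation at 30 °C; 1 = growth at the plate median or of vehicle wells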
# Settings: S. cerevisiae deletion strains, growth OD
compound,measurement,setting,value
O=c1cc(-c2ccc(O)c(O)c2)oc2ccccc12,normalized growth,"locus YAL021C, strain ccr4, stronger effect = lower value",0.999
same,normalized growth,"locus YAL026C, strain drs2, stronger effect = lower value",0.964
same,normalized growth,"locus YAL030W, strain snc1, stronger effect = lower value",0.986
same,normalized growth,"locus YBL061C, strain skt5, stronger effect = lower value",0.965
same,normalized growth,"locus YBR009C, strain hhf1, stronger effect = lower value",0.933
same,normalized growth,"locus YBR023C, strain chs3, stronger effect = lower value",0.961
same,normalized growth,"locus YBR171W, strain sec66, stronger effect = lower value",0.97
same,normalized growth,"locus YBR231C, strain swc5, stronger effect = lower value",0.924
same,normalized growth,"locus YBR279W, strain paf1, stronger effect = lower value",0.977
same,normalized growth,"locus YCL011C, strain gbp2, stronger effect = lower value",0.956
same,normalized growth,"locus YCL016C, strain dcc1, stronger effect = lower value",0.969
same,normalized growth,"locus YCL061C, strain MRC1, stronger effect = lower value",0.965
same,normalized growth,"locus YCL069W, strain vba3, stronger effect = lower value",0.996
same,normalized growth,"locus YCR088W, strain abp1, stronger effect = lower value",0.997
same,normalized growth,"locus YDL005C, strain med2, stronger effect = lower value",0.998
same,normalized growth,"locus YDL040C, strain nat1, stronger effect = lower value",0.989
same,normalized growth,"locus YDR001C, strain nth1, stronger effect = lower value",0.994
same,normalized growth,"locus YDR069C, strain doa4, stronger effect = lower value",0.893 (active)
same,normalized growth,"locus YDR137W, strain rgp1, stronger effect = lower value",0.985
same,normalized growth,"locus YDR159W, strain sac3, stronger effect = lower value",0.971
same,normalized growth,"locus YDR195W, strain ref2",1.02
same,normalized growth,"locus YDR297W, strain sur2, stronger effect = lower value",0.971
same,normalized growth,"locus YDR334W, strain swr1, stronger effect = lower value",0.976
same,normalized growth,"locus YDR335W, strain msn5, stronger effect = lower value",0.995
same,normalized growth,"locus YDR392W, strain spt3, stronger effect = lower value",0.954
same,normalized growth,"locus YEL003W, strain gim4, stronger effect = lower value",0.946
same,normalized growth,"locus YEL037C, strain rad23, stronger effect = lower value",0.984
same,normalized growth,"locus YEL061C, strain CIN8 (second series), stronger effect = lower value",0.989
same,normalized growth,"locus YER015W, strain faa2, stronger effect = lower value",0.955
same,normalized growth,"locus YER016W, strain bim1, stronger effect = lower value",0.991
same,normalized growth,"locus YER111C, strain swi4, stronger effect = lower value",0.962
same,normalized growth,"locus YER155C, strain BEM2 (second series), stronger effect = lower value",0.926
same,normalized growth,"locus YFR010W, strain ubp6, stronger effect = lower value",0.947
same,normalized growth,"locus YGL167C, strain pmr1, stronger effect = lower value",0.98
same,normalized growth,"locus YGL173C, strain kem1, stronger effect = lower value",0.936
same,normalized growth,"locus YGL227W, strain vid30, stronger effect = lower value",0.991
same,normalized growth,"locus YGL240W, strain doc1, stronger effect = lower value",1.01
same,normalized growth,"locus YGL253W, strain hxk2, stronger effect = lower value",0.963
same,normalized growth,"locus YHR013C, strain ard1, stronger effect = lower value",0.983
same,normalized growth,"locus YHR027C, strain rpn1, stronger effect = lower value",0.966
same,normalized growth,"locus YHR142W, strain chs7, stronger effect = lower value",0.962
same,normalized growth,"locus YJL092W, strain hpr5, stronger effect = lower value",0.983
same,normalized growth,"locus YJL095W, strain BCK1 (second series), stronger effect = lower value",0.976
same,normalized growth,"locus YJL115W, strain asf1, stronger effect = lower value",0.991
same,normalized growth,"locus YJL129C, strain trk1, stronger effect = lower value",0.978
same,normalized growth,"locus YJL154C, strain vps35, stronger effect = lower value",0.996
same,normalized growth,"locus YJL164C, strain tpk1, stronger effect = lower value",0.942
same,normalized growth,"locus YJL166W, strain qcr8, stronger effect = lower value",0.932
same,normalized growth,"locus YJL187C, strain SWE1, stronger effect = lower value",0.982
same,normalized growth,"locus YKL160W, strain elf1, stronger effect = lower value",0.974
same,normalized growth,"locus YKR026C, strain gcn3, stronger effect = lower value",0.972
same,normalized growth,"locus YKR091W, strain srl3, stronger effect = lower value",1
same,normalized growth,"locus YLL001W, strain dnm1, stronger effect = lower value",0.965
same,normalized growth,"locus YLL026W, stronger effect = lower value",0.987
same,normalized growth,"locus YLL041C, strain sdh2, stronger effect = lower value",0.99
same,normalized growth,"locus YLR027C, strain aat2, stronger effect = lower value",0.943
same,normalized growth,"locus YLR221C, strain rsa3, stronger effect = lower value",0.927
same,normalized growth,"locus YLR258W, strain gsy2, stronger effect = lower value",0.967
same,normalized growth,"locus YLR262C, strain YPT6 (second series), stronger effect = lower value",0.934
same,normalized growth,"locus YLR320W, strain mms22, stronger effect = lower value",0.943
same,normalized growth,"locus YLR342W, strain FKS1, stronger effect = lower value",0.961
same,normalized growth,"locus YLR357W, strain rsc2, stronger effect = lower value",0.927
same,normalized growth,"locus YLR370C, strain arc18, stronger effect = lower value",0.993
same,normalized growth,"locus YLR384C, strain iki3, stronger effect = lower value",0.981
same,normalized growth,"locus YML120C, strain ndi1, stronger effect = lower value",0.978
same,normalized growth,"locus YMR125W, strain sto1, stronger effect = lower value",0.991
same,normalized growth,"locus YMR129W, stronger effect = lower value",0.99
same,normalized growth,"locus YMR205C, strain PFK2, stronger effect = lower value",0.982
same,normalized growth,"locus YMR231W, strain pep5, stronger effect = lower value",0.961
same,normalized growth,"locus YNL071W, strain lat1, stronger effect = lower value",0.965
same,normalized growth,"locus YNL209W, strain ssb2, stronger effect = lower value",0.932
same,normalized growth,"locus YNL248C, strain rpa49, stronger effect = lower value",0.986
same,normalized growth,"locus YNL322C, strain KRE1 (second series), stronger effect = lower value",0.989
same,normalized growth,"locus YNR049C, strain mso1, stronger effect = lower value",0.992
same,normalized growth,"locus YOR001W, strain rrp6, stronger effect = lower value",0.928
same,normalized growth,"locus YOR070C, strain gyp1, stronger effect = lower value",0.956
same,normalized growth,"locus YOR080W, strain dia2, stronger effect = lower value",0.986
same,normalized growth,"locus YOR083W, strain WHI5, stronger effect = lower value",0.959
same,normalized growth,"locus YOR106W, strain vam3, stronger effect = lower value",0.867 (active)
same,normalized growth,"locus YOR265W, strain rbl2, stronger effect = lower value",1.01
same,normalized growth,"locus YOR270C, strain vph1, stronger effect = lower value",0.83
same,normalized growth,"locus YOR290C, strain snf2, stronger effect = lower value",0.968
same,normalized growth,"locus YPL051W, strain arl3, stronger effect = lower value",0.926
same,normalized growth,"locus YPL078C, strain atp4, stronger effect = lower value",0.985
same,normalized growth,"locus YPL106C, strain sse1, stronger effect = lower value",0.938
same,normalized growth,"locus YPL240C, strain hsp82, stronger effect = lower value",0.99
